Holding throughout (format): functional
For assay [1], the system named is Plasmodium falciparum. The assay can be described thus: GSK_TCMDC: Inhibition of Plasmodium falciparum 3D7 in whole red blood cells, using parasite LDH activity as an index of growth. Test compounds present at 2uM.
For assay [2], the system named is Plasmodium falciparum. The assay is described as follows: GSK_TCMDC: Inhibition of Plasmodium falciparum Dd2 in whole red blood cells, using parasite LDH activity as an index of growth. Test compounds present at 2uM.
The subject of a further assay is HepG2. The assay can be described thus: GSK_TCMDC: Percent inhibition of human HepG2 cell line. Test compounds present at 10uM.

For orientation: Inhibition means the change of the read-out against control, counted positive when it falls. Consider `Cc1[nH]c2ccc(-c3ccc(N(C)C)cc3)cc2c(=O)c1Cl`, for which the results for the Inhibition in the assay with Plasmodium falciparum [1], in the assay on Plasmodium falciparum [2] and in the assay on HepG2 were 97%, 96% and 0%, respectively.
In the same order, the values of `CC(C)C[C@H](NC(=O)c1ccc(OCCN2CCOCC2)cc1)C(=O)N[C@H](/C=N/N1CCNC1=O)CCc1ccccc1` are 89%, 94% and 1%.
As to `COc1ccc(-c2nnc(Sc3ccc(C#N)c([N+](=O)[O-])c3)n2CC(C)C)cc1`, the figures for the Inhibition with Plasmodium falciparum [1], in the assay with Plasmodium falciparum [2] and with HepG2 were 97%, 78% and 3%, respectively.
As for `CC(=O)Oc1ccc(C(=O)Oc2ccccc2C#CC#N)cc1OC(C)=O`, the figures for the Inhibition in the assay with Plasmodium falciparum [1], in the assay with Plasmodium falciparum [2] and with HepG2 were 93%, 61% and 23%, respectively.
The corresponding values for `COc1cc2nc(-c3ccccc3)nc(N3CCN(CC(=O)N4CCCC4)CC3)c2cc1OC` are 84%, 70% and 7%.
In the same order, the values of `Cc1cccc2nc(-c3ccc(-c4ccc(NC(=O)Nc5ccc(Cl)c(Cl)c5)cc4)cc3)[nH]c12` are 100%, 100% and 37%.
With `N#Cc1ccc(-c2ccc(C(=O)NCCCCN3CCC(c4nc5ccccc5[nH]4)CC3)cc2)cc1`, the Inhibition was 92% in the assay on Plasmodium falciparum [1], 13% in the assay with Plasmodium falciparum [2] and 43% with HepG2.
`COc1ccc(NC(=O)[C@H](Cc2ccccc2)Nc2cc(C)nc(NCCc3ccccc3)n2)cc1.O=C(O)C(F)(F)F`: the figures for the Inhibition in the assay on Plasmodium falciparum [1], in the assay on Plasmodium falciparum [2] and in the assay on HepG2 were 98%, 83% and 6%, respectively.
Regarding `CC(=O)N1CCN(c2ccc(NC(=O)c3oc(-c4ccccc4)nc3C(F)(F)F)cn2)CC1`, the results for the Inhibition with Plasmodium falciparum [1], with Plasmodium falciparum [2] and in the assay on HepG2 were 92%, 93% and 0%, respectively.
In the same order, the values of `O=C(/C=C/c1ccc(Cl)c(Cl)c1)N1CCC(CN2CCC(Cc3c[nH]c4ccccc34)CC2)CC1` are 98%, 13% and 24%.

The record behind these values is ChEMBL document CHEMBL1157539, “Thousands of chemical starting points for antimalarial lead identification” (Nature, 2010).
